# Results from PubChem BioAssay.
# “And” between values parts separate entries of the source, which are not always exact repeats. Equal entries are not always repeated. The source made the active and inactive calls.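 The calls were made as follows, unless noted: active = thallium flux through the channel raised or lowered by more than 3 SD from vehicle-only wells, actives on both sides; inactive = the rest.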
# How the values were obtained:
# [1] = stimulators of nuclear beta-catenin in C2C12, primary screen, imaging, WNT3A-conditioned medium, mouse C2C12, NPC library (AID 1117326; in the data active = nuclear beta-catenin stimulation mostly above about 4.2%, no sharp cut-off; inactive = mostly below about 10%); conditions: stronger effect = higher value
# [2] = stimulators of insulin release from INS-1E, primary screen, cell-based, 5 mM glucose, NPC library (AID 1117329;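 active = compound raises insulin release from rat beta cells at 5 mM glucose, no numeric limit stated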); conditions: rat INS-1E insulin secretion, at 10 µM, stronger effect = higher value
# [3] = growth inhibition of GSK3B-pretreated HCT116 cells – cell-based, CellTiter-Glo, 0.2 to 20 µM (AID 1117336;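 active = compounds lowering colon cancer cell viability after pretreatment blocking the GSK3B kinase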); conditions: HCT116 viability after GSK3B inhibitor, at 20 µM, stronger effect = higher value
# [4] = inhibition of endothelial tube formation, primary screen, imaging, VEGF stimulated, CD31 staining, tube area, NPC library (AID 1117340;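 active = compound that reduces growth-factor-driven endothelial tube area in a mixed cell culture, no cutoff stated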); conditions: VEGF-stimulated ADSC/ECFC co-culture, at 10 µM, stronger effect = higher value
# [5] = glucagon-like peptide 1 release enhancers, primary assay, NCI-H716 cell line, NPC library (AID 1117341;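 active = compound raises GLP1 secretion from the human gut endocrine cells, with no numeric limit stated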); conditions: NCI-H716 cells, at 10 µM, stronger effect = higher value
# [6] = HCT116 colon cancer cell growth inhibition, primary screen, CellTiter-Glo luminescence, NPC library (AID 1117342;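 active = compounds that lower survival of HCT116 colon cancer cells in the luminescence readout, no numeric limit stated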); conditions: at 20 µM (top of the series)
# [7] = CellTiter-Glo luminescent readout of SW480 viability loss, NPC library primary (AID 1117343;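 active = compounds that lower viability of the colon cancer cells in the luminescence readout, with no numeric limit stated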); conditions: CellTiter-Glo luminescence; at 20 µM (top of the series)
# [8] = decreased DLD-1 cellular survival, CellTiter-Glo luminescent readout, NPC compound collection, primary HTS (AID 1117346;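 active = compounds that lower survival of DLD-1 colon cancer cells in the luminescence readout, no cutoff given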); conditions: DLD-1 viability, CellTiter-Glo luminescence; at 20 µM (top of the series)
# [9] = target: 6-phosphogluconate dehydrogenase, decarboxylating (Homo sapiens) (UniProt P52209); test: 6PGD enzyme inhibitors, primary screen, biochemical, human, recombinant enzyme, NADPH absorbance (AID 1159550;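 active = at least 20% inhibition of 6-phosphogluconate dehydrogenase activity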); conditions: recombinant 6PGD, NADPH absorbance 341 nm; at 10 µM; stronger effect = higher value
# [10] = differential killing of epithelial or mesenchymal cells, primary screen, imaging, PC-3E GFP, TEM4-18 mCherry, co-culture (AID 1345086;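 active = compounds killing one labelled cell type while sparing the other, by normalised counts and ratio limits, not self-fluorescent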;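 as to all read-outs here: cells exposed to compound for 72 h before imaging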;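 as to red/green cell ratio (normalised): normalised mesenchymal count divided by normalised epithelial count so high means epithelial killing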); conditions: imaging cell counts, at 1 µM; for red/green cell ratio (normalised): actives lie on both sides, counts scaled to control wells, 1 = unselective
# [11] = sensitizers of A549 cells to miR-34 induction, primary screen, imaging, A549 dox-inducible miR-34, nuclei and caspase counts (AID 1347080;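 active = compounds whose cell count with miR-34 switched on is under 0.7 times the count with it off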); conditions: A549 miR-34 inducible, Hoechst nuclei count, 48 h
# [12] = survival rescue of mitochondrial mutant cells in low glucose, primary screen, MELAS cybrids, Rieske KO mouse fibroblasts, CellTiter-Glo (AID 1508586;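 active = mean z-score across replicates of 1.96 or higher in either the MELAS or the Rieske mutant cell line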;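 also: z relative to plate mean and SD of compound and empty wells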)
# [13] = test system: F380Y; test: modulators of BK channel variants, profiling panel, selectivity assay, cell-based, U2OS BacMam, thallium flux, beta subunits (AID 1259406); conditions: at 30 µM;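 also: initial slope of Thallos dye fluorescence rise after thallium is added; log ratio against the mean of 0.3% DMSO vehicle wells on the same plate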
# [14] = test system: F380Y/beta1; test: as above; conditions: at 30 µM
# [15] = test system: F380Y/beta2Delta; test: as above; conditions: at 30 µM
# [16] = test system: F380Y/beta4; test: as above; conditions: at 30 µM
# [17] = target: Calcium-activated potassium channel subunit alpha-1 (Homo sapiens) + Leucine-rich repeat-containing protein 26 (Homo sapiens) (UniProt Q12791+Q2I0M4); test: as above; conditions: F380Y/Slo1WT/gamma1, at 30 µM
# [18] = test system: R275C; test: as above; conditions: at 30 µM
# [19] = test system: R275C/beta1; test: as above; conditions: at 30 µM
# [20] = measured here: epithelial PC-3E GFP cell survival
# [21] = measured here: mesenchymal TEM4-18 mCherry cell survival
# [22] = stronger effect = lower value, cell number ratio, induced over uninduced
# [23] = measured here: relative caspase fold change +Dox/-Dox
# [24] = measured here: total cells with miR-34 induction, stronger effect = lower value
# [25] = measured here: total cells without miR-34 induction
# [26] = MELAS cybrid survival, CellTiter-Glo 48 h, stronger effect = higher value
# [27] = Rieske KO mouse fibroblast survival, CellTiter-Glo 72 h
# Sequence of 6-phosphogluconate dehydrogenase, decarboxylating (Homo sapiens) (P52209 whole entry, looked up): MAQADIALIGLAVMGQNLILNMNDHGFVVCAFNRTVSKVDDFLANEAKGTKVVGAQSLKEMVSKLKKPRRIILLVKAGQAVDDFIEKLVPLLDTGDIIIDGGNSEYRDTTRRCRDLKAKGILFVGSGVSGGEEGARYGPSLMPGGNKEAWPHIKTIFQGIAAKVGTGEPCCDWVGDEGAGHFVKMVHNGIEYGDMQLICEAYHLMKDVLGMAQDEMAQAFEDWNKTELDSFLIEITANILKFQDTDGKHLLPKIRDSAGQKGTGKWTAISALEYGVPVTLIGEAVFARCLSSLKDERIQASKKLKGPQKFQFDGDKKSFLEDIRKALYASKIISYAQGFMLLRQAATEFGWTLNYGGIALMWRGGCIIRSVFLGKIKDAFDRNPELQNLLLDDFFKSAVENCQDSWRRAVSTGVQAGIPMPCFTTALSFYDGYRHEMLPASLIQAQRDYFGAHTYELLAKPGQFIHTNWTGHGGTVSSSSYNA
# Sequence of Calcium-activated potassium channel subunit alpha-1 (Homo sapiens) + Leucine-rich repeat-containing protein 26 (Homo sapiens) (Q2I0M4 whole entry, looked up, one chain of several): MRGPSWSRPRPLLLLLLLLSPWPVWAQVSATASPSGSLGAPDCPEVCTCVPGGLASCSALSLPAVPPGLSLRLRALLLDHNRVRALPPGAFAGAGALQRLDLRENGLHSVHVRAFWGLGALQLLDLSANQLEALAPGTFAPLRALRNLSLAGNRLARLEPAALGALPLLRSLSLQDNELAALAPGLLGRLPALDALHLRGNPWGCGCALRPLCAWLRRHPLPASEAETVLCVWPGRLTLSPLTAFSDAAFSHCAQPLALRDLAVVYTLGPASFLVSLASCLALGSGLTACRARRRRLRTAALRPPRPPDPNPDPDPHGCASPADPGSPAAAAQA
smiles,measurement,setting,value
CN1CCCC(n2nc(Cc3ccc(Cl)cc3)c3ccccc3c2=O)CC1 (centres undefined),nuclear beta-catenin stimulation,[1]; at 10 µM,1.5% (inactive)
same,nuclear beta-catenin stimulation,"[1]; stimulation, at 2 µM",1.7%
same,insulin secretion stimulation,[2],5.8% (inactive)
same,viability decrease,[3],-40.4% (inactive)
same,tube area decrease,[4],21.5% (inactive)
same,GLP1 secretion stimulation,[5],5.5% (inactive)
same,inhibition of viability,[6],64.8% (active)
same,viability decrease (inhibition),[7],-0.2% (inactive)
same,viability decrease (inhibition),[8],37.8% (inactive)
same,inhibition,[9],6.29% (inactive)
same,red/green cell ratio (normalised),[10],0.89 (inactive)
same,normalised cell number,[10]; [20],1.16
same,normalised cell number,[10]; [21],1.03
same,fold change,[11]; [22],0.849 (inactive) and 0.93 (inactive) and 0.906 (inactive)
same,fold change,[11]; [23],1.32 and 0.694 and 6.18
same,cell count,[11]; [24],5140 and 8770 and 9440
same,cell count,[11]; [25],6060 and 9430 and 10400
same,z-score,[12]; [26],-0.451 (inactive) and -0.0693 (inactive)
same,z-score,[12]; [27],0.19 and 0.396
same,log fold change Tl+ flux,[13],0.248 (active)
same,log fold change Tl+ flux,[14],0.109 (active)
same,log fold change Tl+ flux,[15],0.144 (active)
same,log fold change Tl+ flux,[16],0.258 (active)
same,log fold change Tl+ flux,[17],0.0633 (inactive)
same,log fold change Tl+ flux,[18],-0.0931 (inactive)
same,log fold change Tl+ flux,[19],0.101 (active)
O=S(=O)(O)CCS,nuclear beta-catenin stimulation,[1]; at 10 µM,1.9% (inactive)
same,nuclear beta-catenin stimulation,"[1]; stimulation, at 2 µM",1.8%
same,insulin secretion stimulation,[2],1.6% (inactive)
same,viability decrease,[3],4.9% (inactive)
same,tube area decrease,[4],11.9% (inactive)
same,GLP1 secretion stimulation,[5],2.6% (inactive)
same,inhibition of viability,[6],-4.57% (inactive)
same,viability decrease (inhibition),[7],-2.4% (inactive)
same,viability decrease (inhibition),[8],-8.8% (inactive)
same,inhibition,[9],6.93% (inactive)
same,red/green cell ratio (normalised),[10],1 (inactive)
same,normalised cell number,[10]; [20],1.08
same,normalised cell number,[10]; [21],1.09
same,fold change,[11]; [22],0.934 (inactive) and 0.882 (inactive)
same,fold change,[11]; [23],3.36 and 0.596 and 4.13
same,cell count,[11]; [24],9790 and 9090 and 11400
same,cell count,[11]; [25],10500 and 9730 and 12900
same,z-score,[12]; [26],-0.16 (inactive) and 0.426 (inactive)
same,z-score,[12]; [27],0.659 and -0.304
same,log fold change Tl+ flux,[13],-0.0468 (inactive)
same,log fold change Tl+ flux,[14],0.0507 (inactive)
same,log fold change Tl+ flux,[15],0.0371 (inactive)
same,log fold change Tl+ flux,[16],0.00454 (inactive)
same,log fold change Tl+ flux,[17],0.0089 (inactive)
same,log fold change Tl+ flux,[18],0.029 (inactive)
same,log fold change Tl+ flux,[19],-0.0746 (inactive)
CCCNCC(O)COc1ccccc1C(=O)CCc1ccccc1 (centres undefined),nuclear beta-catenin stimulation,[1]; at 10 µM,0.3% (inactive)
same,nuclear beta-catenin stimulation,"[1]; stimulation, at 2 µM",0.1%
same,insulin secretion stimulation,[2],32.4% (active)
same,viability decrease,[3],7.9% (inactive)
same,tube area decrease,[4],24.9% (inactive)
same,GLP1 secretion stimulation,[5],-2.7% (inactive)
same,inhibition of viability,[6],32.5% (inactive)
same,viability decrease (inhibition),[7],41% (inactive)
same,viability decrease (inhibition),[8],10.6% (inactive)
same,inhibition,[9],-5.6% (inactive)
same,red/green cell ratio (normalised),[10],1.04 (inactive)
same,normalised cell number,[10]; [20],1.35
same,normalised cell number,[10]; [21],1.41
same,z-score,[12]; [26],-0.438 (inactive) and -0.541 (inactive) and -0.854 (inactive)
same,z-score,[12]; [27],-0.529 and -0.098 and 0.366
same,log fold change Tl+ flux,[13],0.197 (active)
same,log fold change Tl+ flux,[14],0.0626 (inactive)
same,log fold change Tl+ flux,[15],0.0815 (active)
same,log fold change Tl+ flux,[16],0.161 (active)
same,log fold change Tl+ flux,[17],0.00467 (inactive)
same,log fold change Tl+ flux,[18],0.00823 (inactive)
same,log fold change Tl+ flux,[19],0.184 (active)
